These results are taken from paper PMC11006913.

What all share (assay): PBM; 200 nM protein, PBS
Common to all, as to details: dsDNA, one strand shown

Assay [1] deals with HESX1 (Homo sapiens, UniProt Q9UBX0 95-180, R165K).
Assay [2] deals with SHOX (Homo sapiens, UniProt O15266 103-189).
Another assay has as its target ALX4 (Homo sapiens, UniProt Q9H161 200-286, Q225E).
Assay [3] concerns the target HESX1 (Homo sapiens, UniProt Q9UBX0 95-180).
The next assay concerns the target MSX2 (Homo sapiens, UniProt P35548 130-214, R199I).
Assay [4] concerns the target ALX1 (Homo sapiens, UniProt Q15699 118-204, L144V).
For assay [5], the target named is ALX3 (Homo sapiens, UniProt O95076 139-225, N203Q).
The target of assay [6] is SHOX (Homo sapiens, UniProt O15266 103-189, R173C).
Assay [7] has as its target ALX1 (Homo sapiens, UniProt Q15699 118-204, L144R).
For assay [8], the target named is ALX3 (Homo sapiens, UniProt O95076 139-225).
The target in assay [9] is PROP1 (Homo sapiens, UniProt O75360 56-141).
Assay [10] has as its target HESX1 (Homo sapiens, UniProt Q9UBX0 95-180, R109Q).
Assay [11] addresses PROP1 (Homo sapiens, UniProt O75360 56-141, R99H).
Assay [12] concerns the target ALX3 (Homo sapiens, UniProt O95076 139-225, L168Q).
Assay [13] concerns the target HESX1 (Homo sapiens, UniProt Q9UBX0 95-180, P111T).
The target in assay [14] is ALX3 (Homo sapiens, UniProt O95076 139-225, L168V).
Assay [15] has as its target PROP1 (Homo sapiens, UniProt O75360 56-141, F88S).
The target in assay [16] is HESX1 (Homo sapiens, UniProt Q9UBX0 95-180, F115L).
Assay [17] concerns the target ALX1 (Homo sapiens, UniProt Q15699 118-204).
In assay [18] the target is ALX3 (Homo sapiens, UniProt O95076 139-225, N203S).
ALX3 (Homo sapiens, UniProt O95076 139-225, N203S), sequence (O95076 139-225 N203S): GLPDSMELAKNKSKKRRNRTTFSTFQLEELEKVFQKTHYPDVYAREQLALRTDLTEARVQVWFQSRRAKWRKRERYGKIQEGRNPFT

HESX1 (Homo sapiens, UniProt Q9UBX0 95-180, F115L), sequence (Q9UBX0 95-180 F115L): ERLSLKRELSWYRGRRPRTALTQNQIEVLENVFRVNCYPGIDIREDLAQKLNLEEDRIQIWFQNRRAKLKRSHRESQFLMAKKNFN
ALX4, sequence (Q9H161 200-286 Q225E): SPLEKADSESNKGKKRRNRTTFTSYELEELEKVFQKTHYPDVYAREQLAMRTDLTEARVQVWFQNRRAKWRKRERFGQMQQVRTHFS
PROP1 (Homo sapiens, UniProt O75360 56-141), sequence (O75360 56-141): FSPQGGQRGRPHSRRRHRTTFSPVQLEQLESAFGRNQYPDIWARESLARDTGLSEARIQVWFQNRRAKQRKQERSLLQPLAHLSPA
PROP1 (Homo sapiens, UniProt O75360 56-141, R99H), sequence (O75360 56-141 R99H): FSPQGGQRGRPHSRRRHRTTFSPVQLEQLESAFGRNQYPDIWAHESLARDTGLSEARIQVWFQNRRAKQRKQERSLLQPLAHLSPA
HESX1 (Homo sapiens, UniProt Q9UBX0 95-180), sequence (Q9UBX0 95-180): as the sequence (Q9UBX0 95-180 F115L) above, with L21F counted along it
SHOX (Homo sapiens, UniProt O15266 103-189), sequence (O15266 103-189): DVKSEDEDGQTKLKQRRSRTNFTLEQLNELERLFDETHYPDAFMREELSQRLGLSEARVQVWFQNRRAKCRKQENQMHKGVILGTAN
PROP1 (Homo sapiens, UniProt O75360 56-141, F88S), sequence (O75360 56-141 F88S): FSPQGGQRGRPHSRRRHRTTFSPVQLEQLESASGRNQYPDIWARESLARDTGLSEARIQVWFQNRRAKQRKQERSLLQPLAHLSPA
HESX1 (Homo sapiens, UniProt Q9UBX0 95-180, R165K), sequence (Q9UBX0 95-180 R165K): as the sequence (Q9UBX0 95-180 F115L) above, with L21F, R71K counted along it
ALX3 (Homo sapiens, UniProt O95076 139-225), sequence (O95076 139-225): as the sequence (O95076 139-225 N203S) above, with S65N counted along it
ALX3 (Homo sapiens, UniProt O95076 139-225, L168V), sequence (O95076 139-225 L168V): as the sequence (O95076 139-225 N203S) above, with L30V, S65N counted along it
HESX1 (Homo sapiens, UniProt Q9UBX0 95-180, P111T), sequence (Q9UBX0 95-180 P111T): as the sequence (Q9UBX0 95-180 F115L) above, with P17T, L21F counted along it
HESX1 (Homo sapiens, UniProt Q9UBX0 95-180, R109Q), sequence (Q9UBX0 95-180 R109Q): as the sequence (Q9UBX0 95-180 F115L) above, with R15Q, L21F counted along it
SHOX (Homo sapiens, UniProt O15266 103-189, R173C), sequence (O15266 103-189 R173C): as the sequence (O15266 103-189) above, with R71C counted along it
ALX3 (Homo sapiens, UniProt O95076 139-225, N203Q), sequence (O95076 139-225 N203Q): as the sequence (O95076 139-225 N203S) above, with S65Q counted along it
ALX3 (Homo sapiens, UniProt O95076 139-225, L168Q), sequence (O95076 139-225 L168Q): as the sequence (O95076 139-225 N203S) above, with L30Q, S65N counted along it
ALX1 (Homo sapiens, UniProt Q15699 118-204, L144R), sequence (Q15699 118-204 L144R): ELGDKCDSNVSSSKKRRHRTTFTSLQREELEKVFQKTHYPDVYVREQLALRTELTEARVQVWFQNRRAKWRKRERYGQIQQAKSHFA
ALX1 (Homo sapiens, UniProt Q15699 118-204), sequence (Q15699 118-204): as the sequence (Q15699 118-204 L144R) above, with R27L counted along it
MSX2, sequence (P35548 130-214 R199I): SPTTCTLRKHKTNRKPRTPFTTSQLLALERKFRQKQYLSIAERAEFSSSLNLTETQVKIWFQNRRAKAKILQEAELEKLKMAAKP
ALX1 (Homo sapiens, UniProt Q15699 118-204, L144V), sequence (Q15699 118-204 L144V): as the sequence (Q15699 118-204 L144R) above, with R27V counted along it

Regarding AATTAGTG, the binding signal with HESX1 [1] was 12.1 upbm affinity estimate (log intensity, higher = more binding, comparable within an allelic series); with SHOX [2], 12 upbm affinity estimate (log intensity, higher = more binding, comparable within an allelic series); with ALX4, 13.2 upbm affinity estimate (log intensity, higher = more binding, comparable within an allelic series); in the assay with HESX1 [3], 12.2 upbm affinity estimate (log intensity, higher = more binding, comparable within an allelic series); with MSX2, 12.6 upbm affinity estimate (log intensity, higher = more binding, comparable within an allelic series); in the assay with ALX1 [4], 11.8 upbm affinity estimate (log intensity, higher = more binding, comparable within an allelic series). The binding signal was 8.36 upbm affinity estimate (log intensity, higher = more binding, comparable within an allelic series) in the assay with ALX3 [5]; 9.65 upbm affinity estimate (log intensity, higher = more binding, comparable within an allelic series) in the assay with SHOX [6]; 11.4 upbm affinity estimate (log intensity, higher = more binding, comparable within an allelic series) with ALX1 [7]; 12.4 upbm affinity estimate (log intensity, higher = more binding, comparable within an allelic series) in the assay with ALX3 [8]; 11.3 upbm affinity estimate (log intensity, higher = more binding, comparable within an allelic series) with PROP1 [9]; 9.26 upbm affinity estimate (log intensity, higher = more binding, comparable within an allelic series) with HESX1 [10]. Moreover, the binding signal with PROP1 [11] was 11.4 upbm affinity estimate (log intensity, higher = more binding, comparable within an allelic series); with ALX3 [12], 10.7 upbm affinity estimate (log intensity, higher = more binding, comparable within an allelic series); in the assay with HESX1 [13], 10.9 upbm affinity estimate (log intensity, higher = more binding, comparable within an allelic series); with ALX3 [14] it was 10.1 upbm affinity estimate (log intensity, higher = more binding, comparable within an allelic series); with PROP1 [15], 7.69 upbm affinity estimate (log intensity, higher = more binding, comparable within an allelic series); in the assay with HESX1 [16] it was 7.88 upbm affinity estimate (log intensity, higher = more binding, comparable within an allelic series). Further, the binding signal with ALX1 [17] was 12.5 upbm affinity estimate (log intensity, higher = more binding, comparable within an allelic series); in the assay with ALX3 [18], 8.46 upbm affinity estimate (log intensity, higher = more binding, comparable within an allelic series).
As for AACTAATT, the binding signal was 11.5 upbm affinity estimate (log intensity, higher = more binding, comparable within an allelic series) in the assay with HESX1 [1]; 11.5 upbm affinity estimate (log intensity, higher = more binding, comparable within an allelic series) with SHOX [2]; 12.7 upbm affinity estimate (log intensity, higher = more binding, comparable within an allelic series) with ALX4; 11.5 upbm affinity estimate (log intensity, higher = more binding, comparable within an allelic series) with HESX1 [3]; 12.2 upbm affinity estimate (log intensity, higher = more binding, comparable within an allelic series) in the assay with MSX2; 11.5 upbm affinity estimate (log intensity, higher = more binding, comparable within an allelic series) with ALX1 [4]. Besides, the binding signal was 8.44 upbm affinity estimate (log intensity, higher = more binding, comparable within an allelic series) with ALX3 [5]; 9.12 upbm affinity estimate (log intensity, higher = more binding, comparable within an allelic series) with SHOX [6]; 11.2 upbm affinity estimate (log intensity, higher = more binding, comparable within an allelic series) with ALX1 [7]; 12.4 upbm affinity estimate (log intensity, higher = more binding, comparable within an allelic series) with ALX3 [8]; 11.2 upbm affinity estimate (log intensity, higher = more binding, comparable within an allelic series) with PROP1 [9]; 8.89 upbm affinity estimate (log intensity, higher = more binding, comparable within an allelic series) in the assay with HESX1 [10]. Also, the binding signal was 11.1 upbm affinity estimate (log intensity, higher = more binding, comparable within an allelic series) with PROP1 [11]; 10.3 upbm affinity estimate (log intensity, higher = more binding, comparable within an allelic series) in the assay with ALX3 [12]; 10.3 upbm affinity estimate (log intensity, higher = more binding, comparable within an allelic series) with HESX1 [13]; 9.88 upbm affinity estimate (log intensity, higher = more binding, comparable within an allelic series) with ALX3 [14]; 7.84 upbm affinity estimate (log intensity, higher = more binding, comparable within an allelic series) with PROP1 [15]; 7.81 upbm affinity estimate (log intensity, higher = more binding, comparable within an allelic series) with HESX1 [16]. For the same sequence, the binding signal is 12.3 upbm affinity estimate (log intensity, higher = more binding, comparable within an allelic series) with ALX1 [17] and 8.58 upbm affinity estimate (log intensity, higher = more binding, comparable within an allelic series) with ALX3 [18].
For the sequence AATTAAGG, the binding signal with HESX1 [1] was 11.4 upbm affinity estimate (log intensity, higher = more binding, comparable within an allelic series); in the assay with SHOX [2], 11.7 upbm affinity estimate (log intensity, higher = more binding, comparable within an allelic series); with ALX4 it was 12.8 upbm affinity estimate (log intensity, higher = more binding, comparable within an allelic series); in the assay with HESX1 [3] it was 11.4 upbm affinity estimate (log intensity, higher = more binding, comparable within an allelic series); with ALX3 [5] it was 8.39 upbm affinity estimate (log intensity, higher = more binding, comparable within an allelic series); with SHOX [6] it was 9.49 upbm affinity estimate (log intensity, higher = more binding, comparable within an allelic series). The binding signal with ALX3 [8] is 12.2 upbm affinity estimate (log intensity, higher = more binding, comparable within an allelic series); in the assay with PROP1 [9], 11 upbm affinity estimate (log intensity, higher = more binding, comparable within an allelic series); with HESX1 [10], 8.76 upbm affinity estimate (log intensity, higher = more binding, comparable within an allelic series); with PROP1 [11], 10.8 upbm affinity estimate (log intensity, higher = more binding, comparable within an allelic series); with ALX3 [12], 10.4 upbm affinity estimate (log intensity, higher = more binding, comparable within an allelic series); in the assay with HESX1 [13], 10.3 upbm affinity estimate (log intensity, higher = more binding, comparable within an allelic series). The binding signal in the assay with ALX3 [14] is 9.9 upbm affinity estimate (log intensity, higher = more binding, comparable within an allelic series); in the assay with PROP1 [15], 7.57 upbm affinity estimate (log intensity, higher = more binding, comparable within an allelic series); with HESX1 [16] it was 7.55 upbm affinity estimate (log intensity, higher = more binding, comparable within an allelic series); in the assay with ALX3 [18] it was 8.48 upbm affinity estimate (log intensity, higher = more binding, comparable within an allelic series).
